# Measurements from PubChem BioAssay.
# For part of these data: Measured potencies and affinities stand elsewhere. This is one part of the list. The source made the active and inactive calls.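 The calls were made as follows, unless noted: active = dose curve with midpoint inside tested range, moderate steepness, plateau gap beyond fit error, low compound glow and bead-link interference; inactive = the rest.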
# What was measured:
# [1] = molecular target: Cell division control protein 42 homolog (Homo sapiens) (UniProt P60953); assay: inhibition of fluorescent GTP binding to constitutively active Cdc42 – biochemical, multiplex bead flow cytometry, Bodipy-FL-GTP, dose response (AID 1333;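 active = fitted half-maximal concentration within the tested dose range, moderate curve steepness, a statistically real signal drop, and little compound fluorescence or tag-binding interference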)
# Sequence of Cell division control protein 42 homolog (Homo sapiens) (P60953 whole entry, looked up): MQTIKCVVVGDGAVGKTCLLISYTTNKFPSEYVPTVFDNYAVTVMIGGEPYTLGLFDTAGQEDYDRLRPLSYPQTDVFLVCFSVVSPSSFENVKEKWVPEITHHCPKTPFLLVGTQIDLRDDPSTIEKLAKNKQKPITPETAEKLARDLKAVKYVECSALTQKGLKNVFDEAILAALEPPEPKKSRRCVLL
# [2] = molecular target: Cell division control protein 42 homolog (Homo sapiens) (UniProt P60953); assay: inhibition of fluorescent GTP binding to wildtype Cdc42 – biochemical, multiplex bead flow cytometry, Bodipy-FL-GTP, dose response (AID 1334;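 active = fitted half-maximal concentration within the tested range, moderate curve steepness, significant signal drop, and little compound fluorescence or bead-linkage interference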); settings: bead-based flow cytometry, Bodipy-FL-GTP binding to GST-Cdc42; at 100 µM (top of the series) unless noted
# [3] = molecular target: GTPase HRas (Homo sapiens) (UniProt P01112); assay: Ras wt fluorescent GTP loading blockade – biochemical, wildtype, multiplex bead flow cytometry, dose response (AID 1335;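 active = fitted half-maximal concentration within 10 nM to 100 µM, steepness 0.5 to 2, significant signal drop, low assay interference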); settings: bead-based flow cytometry, Bodipy-GTP binding to GST-Ras; at 100 µM (top of the series) unless noted
# Sequence of GTPase HRas (Homo sapiens) (P01112 whole entry, looked up): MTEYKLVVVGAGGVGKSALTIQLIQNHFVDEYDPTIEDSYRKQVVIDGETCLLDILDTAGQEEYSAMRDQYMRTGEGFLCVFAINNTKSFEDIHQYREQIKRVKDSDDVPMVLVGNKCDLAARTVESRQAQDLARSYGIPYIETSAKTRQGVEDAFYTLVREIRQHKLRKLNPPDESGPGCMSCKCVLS
# [4] = test system: Ras-related protein Rab-7a (dog), GTP binding; assay: blockers of fluorescent GTP binding to Rab7 – biochemical, wildtype, multiplex bead flow cytometry, dose response (AID 1336; call rule not given here)
# [5] = molecular target: Ras-related C3 botulinum toxin substrate 1 (Homo sapiens) (UniProt P63000); assay: inhibition of wildtype Rac1 nucleotide loading – biochemical, multiplex bead flow cytometry, dose response (AID 1340); settings: GST-Rac1 beads, Bodipy-FL-GTP binding; at 100 µM (top of the series) unless noted
# [6] = molecular target: GTPase HRas (Homo sapiens) (UniProt P01112); assay: blockade of GTP loading onto mutant Ras – biochemical, activated mutant, multiplex bead flow cytometry, dose response (AID 1341;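 active = dose-response curve with midpoint inside the tested range, moderate steepness, significant amplitude and little compound fluorescence or bead-attachment interference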;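 also: GST-tagged constitutively activated Ras mutant immobilized on beads and multiplexed with other GTPases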)
# [7] = molecular target: Regulator of G-protein signaling 16 (Homo sapiens) (UniProt O15492); assay: small molecules altering RGS protein interactions with GNAO1 – biochemical, multiplexed beads, flow cytometry, RGS4/7/8/16/19, primary screen (AID 1504); settings: multiplexed bead flow cytometry, measured here: RGS16 interaction, at 10 µM;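 also: fluorescently labeled Galpha-o bound to GDP with aluminium fluoride binding biotinylated RGS beads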
# [8] = molecular target: Regulator of G-protein signaling 19 (Homo sapiens) (UniProt P49795); assay: as above; settings: multiplexed bead flow cytometry, measured here: RGS19 interaction, at 10 µM
# [9] = molecular target: Regulator of G-protein signaling 7 (Homo sapiens) (UniProt P49802); assay: as above; settings: multiplexed bead flow cytometry, measured here: RGS7 interaction, at 10 µM
# [10] = molecular target: Regulator of G-protein signaling 8 (Homo sapiens) (UniProt P57771); assay: as above; settings: multiplexed bead flow cytometry, measured here: RGS8 interaction, at 10 µM
# [11] = interference with biotin-avidin bead interaction – biochemical, flow cytometry, bead-based, counter-screen for RGS protein interaction modulators (AID 1783;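 active = inhibition above 50%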;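 also: median green fluorescence of gated singlet beads compared with DMSO control wells; 0% = DMSO wells and 100% = complete loss of bead fluorescence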); settings: streptavidin beads, fluorescein-biotin binding; at 10 µM, stronger effect = higher value
# [12] = molecular target: Guanine nucleotide-binding protein G(o) subunit alpha (Homo sapiens) (UniProt P09471); assay: retest of RGS8-Galphao interaction hits – biochemical, multiplexed bead flow cytometry, single concentration, confirmation (AID 1836; in the data active = binding response below about 72% or above about 130%; inactive = in between;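 also: Galphao activated as GDP AlF4 complex before binding bead RGS8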); settings: bead-based flow cytometry RGS8-Galphao binding, fluorescence; at 10 µM; actives lie on both sides
# Sequence of Guanine nucleotide-binding protein G(o) subunit alpha (Homo sapiens) (P09471 whole entry, looked up): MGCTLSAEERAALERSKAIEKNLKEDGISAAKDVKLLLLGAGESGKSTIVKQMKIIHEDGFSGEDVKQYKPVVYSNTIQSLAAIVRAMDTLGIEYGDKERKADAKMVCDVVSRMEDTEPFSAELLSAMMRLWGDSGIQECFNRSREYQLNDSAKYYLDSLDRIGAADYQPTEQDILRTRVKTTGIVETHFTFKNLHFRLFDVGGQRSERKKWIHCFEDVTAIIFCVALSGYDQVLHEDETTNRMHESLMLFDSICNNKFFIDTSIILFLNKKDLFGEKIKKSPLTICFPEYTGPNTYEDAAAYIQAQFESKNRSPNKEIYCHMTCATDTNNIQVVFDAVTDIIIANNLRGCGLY
# [13] = molecular target: Guanine nucleotide-binding protein G(o) subunit alpha (Homo sapiens) (UniProt P09471); assay: retest of RGS7-Galphao interaction hits – biochemical, multiplexed bead flow cytometry, single concentration, confirmation (AID 1837; in the data active = response below about 75% or above about 130%; inactive = in between;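 also: fluorescent Galphao activated with GDP and aluminum fluoride binding bead-coupled RGS7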); settings: bead-based flow cytometry RGS7-Galphao binding; at 10 µM; actives lie on both sides
# [14] = molecular target: Regulator of G-protein signaling 16 (Homo sapiens) + Guanine nucleotide-binding protein G(o) subunit alpha (Homo sapiens) (UniProt O15492+P09471); assay: RGS16 and Galphao interaction regulators – biochemical, single concentration, multiplexed bead flow cytometry, confirmation (AID 1838; in the data active = response below about 74% or above about 130%; inactive = in between;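 also: Galphao activated as the GDP aluminium fluoride complex binding bead-coupled RGS16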); settings: bead-based flow cytometry, at 10 µM, actives lie on both sides
# Sequence of Regulator of G-protein signaling 16 (Homo sapiens) + Guanine nucleotide-binding protein G(o) subunit alpha (Homo sapiens) (O15492 whole entry, looked up): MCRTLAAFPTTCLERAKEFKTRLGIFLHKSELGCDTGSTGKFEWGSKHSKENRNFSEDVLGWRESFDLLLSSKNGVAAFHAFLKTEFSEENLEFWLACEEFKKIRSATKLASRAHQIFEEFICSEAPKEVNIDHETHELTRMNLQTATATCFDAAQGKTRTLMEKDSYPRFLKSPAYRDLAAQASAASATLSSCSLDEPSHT
# Sequence of Regulator of G-protein signaling 16 (Homo sapiens) + Guanine nucleotide-binding protein G(o) subunit alpha (Homo sapiens) (P09471 whole entry, looked up): as the sequence (P09471 whole entry, looked up) above
# [15] = molecular target: Guanine nucleotide-binding protein G(o) subunit alpha (Homo sapiens) (UniProt P09471); assay: RGS4 and Galphao interaction regulators – biochemical, single concentration, multiplexed bead flow cytometry, confirmation (AID 1840; in the data active = binding response below about 74% or above about 130%; inactive = in between); settings: at 10 µM, actives lie on both sides
# [16] = molecular target: Guanine nucleotide-binding protein G(o) subunit alpha (Homo sapiens) + Regulator of G-protein signaling 19 (Homo sapiens) (UniProt P09471+P49795); assay: RGS19 interaction with Gαo, hit retest – biochemical, single point, multiplexed bead flow cytometry, confirmation (AID 1841; in the data active = response below about 50% or above about 160%; inactive = in between;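 also: 100% = no compound control and 0% = blank background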); settings: bead-based flow cytometry RGS19-Galphao binding; at 10 µM; actives lie on both sides
# Sequence of Guanine nucleotide-binding protein G(o) subunit alpha (Homo sapiens) + Regulator of G-protein signaling 19 (Homo sapiens) (P09471 whole entry, looked up): as above
# Sequence of Guanine nucleotide-binding protein G(o) subunit alpha (Homo sapiens) + Regulator of G-protein signaling 19 (Homo sapiens) (P49795 whole entry, looked up): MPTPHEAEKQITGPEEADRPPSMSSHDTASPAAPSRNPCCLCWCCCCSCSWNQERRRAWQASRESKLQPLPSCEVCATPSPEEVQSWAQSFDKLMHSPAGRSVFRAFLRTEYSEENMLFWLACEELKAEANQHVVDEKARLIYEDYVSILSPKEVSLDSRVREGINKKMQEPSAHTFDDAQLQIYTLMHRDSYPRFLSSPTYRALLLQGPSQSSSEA
# [17] = hit retest on RPL19A-GFP reporter strain – cell-based, S. cerevisiae, flow cytometry, cherry picks, mother/daughter gates, confirmation (AID 2270;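 active = GFP response below 50% of the DMSO control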); settings: 3 h, at 10 µM, stronger effect = lower value, 100 = same GFP as DMSO wells
# [18] = yeast TOR pathway reporter LAP4-GFP change – cell-based, cherry picks, flow cytometry, mother/daughter gates, confirmation (AID 2271;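 active = GFP response above 150% of the DMSO control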;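 also: ratio of sample to DMSO plate mean so 100% equals DMSO level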); settings: S. cerevisiae LAP4-GFP strain, 3 h, at 10 µM, stronger effect = higher value, 100 means same as DMSO control
# [19] = TOR pathway reporter MEP2-GFP, retest of hits – S. cerevisiae, flow cytometry GFP, cherry picks, confirmation (AID 2272;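 active = GFP response above 150% of the DMSO control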;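 also: ratio of well signal to plate DMSO mean so 100% equals DMSO level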); settings: S. cerevisiae MEP2-GFP strain, 3 h, at 10 µM, stronger effect = higher value
# [20] = yeast AGP1-GFP fluorescence change, single-dose – cell-based, flow cytometry, S. cerevisiae, cherry picks, confirmation (AID 2273;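 active = GFP response above 150% of the DMSO level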;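 also: median GFP channel fluorescence over the whole cell population gate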); settings: S. cerevisiae AGP1-GFP strain, 3 h, at 10 µM
# [21] = TOR pathway CIT2 reporter hit retest – S. cerevisiae, GFP fusion, cherry picks, mother/daughter gates, confirmation (AID 2274;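 active = GFP response above 150% of the DMSO level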); settings: S. cerevisiae CIT2-GFP strain, flow cytometry, 3 h, at 10 µM, stronger effect = higher value
# [22] = measured here: daughter cell gate
# [23] = measured here: mother cell gate
structure (smiles),measurement,setting,value
O=C(OCC1O[C@@H](OC(=O)c2cc(O)c(O)c(O)c2)[C@@H](OC(=O)c2cc(O)c(O)c(O)c2)[C@@H](OC(=O)c2cc(O)c(O)c(O)c2)[C@@H]1OC(=O)c1cc(O)c(O)c(O)c1)c1cc(O)c(O)c(O)c1 (stereo partly drawn),outcome,[1],inactive
same,"fluorescence, percent of control (lower = inhibition)",[2],21.1%
same,"GTP binding, percent of control",[3],58.6%
same,outcome,[4],inactive
same,"GTP binding signal, raw median fluorescence (lower = inhibition) (MCF (arbitrary fluorescence units))",[5],145
same,outcome,[6],inactive
same,RGS16–Galpha-o binding response,[7],51.1%
same,RGS19–Galpha-o binding response,[8],-410%
same,RGS7–Galpha-o binding response,[9],20.5%
same,RGS8–Galpha-o binding response,[10],46.9%
same,inhibition,[11],-1.9% (inactive)
same,binding response (% of control),[12],35.2% (active)
same,response (percent of control binding),[13],-10.3% (active)
same,response (% of control binding),[14],29.8% (active)
same,binding response (% of control),[15],-1.02% (active)
same,response (percent of control binding),[16],46.8% [inhibitor] (active)
O=C(C#Cc1cccc([N+](=O)[O-])c1)c1ccccc1,outcome,[1],inactive
same,"fluorescence, percent of control (lower = inhibition)",[2],31.6%
same,"GTP binding, percent of control",[3],81%
same,outcome,[4],inactive
same,"GTP binding signal, raw median fluorescence (lower = inhibition) (MCF (arbitrary fluorescence units))",[5],245
same,outcome,[6],inactive
same,GFP response vs DMSO,[17],94.1% (inactive)
same,GFP response vs DMSO,[17]; [22],98%
same,GFP response vs DMSO,[17]; [23],88%
same,GFP response relative to DMSO,[18],190% (active)
same,GFP response relative to DMSO,[18]; measured here: daughter cell gate response,167%
same,GFP response relative to DMSO,[18]; measured here: mother cell gate response,178%
same,GFP response vs DMSO,[19],133% (inactive)
same,"GFP response, % of DMSO",[20],113% (inactive)
same,"GFP response, % of DMSO",[21],101% (inactive)
same,"GFP response, % of DMSO",[21]; [22],104%
same,"GFP response, % of DMSO",[21]; [23],91%
